The results in this text go back to PubChem BioAssay (NCI).

The panel holds about 83,000 compounds, 20% with a hit somewhere; the sample as a whole holds those more often.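 Note: values are percent growth. 100 is the growth of untreated cells, values between 100 and 0 indicate rising inhibition; between -100 and 0 indicates cell death.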 Unmarked numbers belong to inactive results. Calls of active or inactive are those of the source.

This assay relates to M14 melanoma. Nature of the assay: NCI-60 one-dose screen, 48 h (100 = growth as untreated, 0 = no growth, -100 = all killed). To be noted: 10 µM. As to the method: Growth inhibition of the M14 human tumor cell line is measured as a screen for anti-cancer activity. Cells are grown in 96 well plates and exposed to the test compound for 48 hours. Compounds are tested at a single concentration, which is 10^-5 M for most compounds. The reported endpoint is percent growth (GI% or GIPRCNT), where numbers from 0 - 100% represent growth inhibition, and numbers from -100% - 0 represent cell death. For example, a value of 40 represents 60% growth inhibition. A value of 0 means no net growth occurred over the course of the experiment. A value of -40 indicates 40% of cells at the beginning of the experiment died by the end of the experiment. A value of -100 means all cells are dead at the end of the experiment.
NCI-60 Human Tumor Cell Lines Screen was performed using the standard one-dose NCI protocol, which is described in more detail at https://dtp.cancer.gov/discovery_development/nci-60/default.htm.
Compounds with GIPRCNT values below 10 were considered active. Activity score was based on GIPRCNT using the following formula: […]
Score is 0 for GIPRCNT values of 100 or above, 50 for GIPRCNT values of 0, and 100 for GIPRCNT values of -100.
As for `Nc1nnc(-c2c[nH]c3ccc(F)cc23)c(-c2c[nH]c3ncccc23)n1`, the growth is 63.5%. Then `CC(=O)c1cc(C(=O)N2c3ccccc3Sc3ccccc32)n2ccc(C)cc12`, with 36.1%.

Regarding `CCOP(=O)(OCC)O[C@H]1CCC(=O)[C@@H]2[C@H]1[C@H]1C[C@@H]3[C@@]4(C)CCCC(C)(C(=O)OC)[C@@H]4CC[C@@]23C=C1C(C)C` (stereo not given in full), the growth was 55.4%.

Turning to `COc1cc(/C=C/C(=O)c2ccc(NC(=O)CN3C(=O)NC(C)(c4ccccc4)C3=O)cc2)cc(OC)c1OC` (stereo not given), the growth is 46.8%. With `O=C(CSc1nnc(-c2c[nH]c3ccccc23)n1-c1ccccc1)Nc1ccc(C(=O)/C=C/c2cccc([N+](=O)[O-])c2)cc1`, the growth is 94.1%. Then `CCCCCCCCCCCCCCCCCCCC(=O)NCCc1c[nH]c2ccc(OC(=O)NOCCOCCOCCOCCOCCOCCOCCOCCOCCOCCOCCOCCOCCOCCOCCOCCOCCOCCOCCOCCOCCOCCOC)cc12`, with -18.8% (active). For the compound `NS(=O)(=O)c1ccc(N=Nc2c(O)n(CC(=O)Nc3ccccc3Br)c3ccccc23)cc1`, the growth was 27.9%. The result for `O=C(CSc1nnc(-c2c[nH]c3ccccc23)n1-c1ccccc1)Nc1ccc(C(=O)/C=C/c2ccccc2Cl)cc1` reads 87.7%; that for `O=C1Nc2ccc(F)cc2/C1=C/c1cccc(OCc2ccccn2)c1`, 36.3%. `COc1ccc(CCN2C(=O)/C(=C/c3csc(C#N)n3)SC2=S)cc1OC`: the growth is 2.13% (active).

For the compound `CCOC(=O)N/C(=C1/OCCN1C)[P+](c1ccccc1)(c1ccccc1)c1ccccc1`, the growth was 90.9%.

Regarding `C=CC(=O)Nc1ccc(C(=O)/C=C/c2ccc(N(C)CCF)cc2)c(O)c1`, the growth was -56.3% (active).

Take `O=C(N/N=C/c1ccc(B(O)O)o1)c1[nH]c2ccc(Br)cc2c1-c1ccccc1`: the growth was 20.1%. The result for `CN(C(=O)c1ccc(C(F)(F)F)cc1C(F)(F)F)c1sc2c(c1C#N)CCC(=O)C2` reads 73.9%; that for `CC(=O)Nc1ccc(-c2cn(-c3cccc(C(=O)Nc4ccc(F)c(C(F)(F)F)c4)c3)nn2)cn1`, 62.6%. The result for `O=C(CSc1nnc(-c2c[nH]c3ccccc23)n1-c1ccccc1)Nc1ccc(C(=O)/C=C/c2ccc(Cl)cc2)cc1` reads 81.8%.

With `CC1=N/C(=C\c2ccc(N(C)C)cc2)C(=O)N1CCc1ccc(S(N)(=O)=O)cc1`, the growth is 97.3%. Then `O=C1Nc2ccc(F)cc2/C1=C/c1cccc(OCc2ccccc2)c1`, with 17.3%; and `CCN1CCN(c2ccc(NC(=O)Nc3ccc4c(c3F)CCN4c3ccnc(C(=O)NC)c3)cc2C(F)(F)F)CC1`, with -92.6% (active). The result for `O=C1NC(=NC23CC4CC(CC(C4)C2)C3)N/C1=C\c1ccc2ncsc2c1` reads 42%; that for `CC(=O)Nc1nc(-c2ccc(N3CCN(C)CC3)c(NS(=O)(=O)c3ccc(C(F)(F)F)cc3)c2)cs1`, -3.51% (active); that for `COC[C@@H](CC(C)C)N=C1NC(=O)/C(=C/c2ccc3ncsc3c2)N1`, 42.3%. The result for `CC(C)CCSc1nc(NC2CC2)c(C#N)c(-c2ccc(C(C)C)cc2)n1` reads 109%; that for `Cc1ccc(F)cc1N/C=c1\s/c(=C(\C#N)C(=O)Nc2ccccc2)n(-c2ccccc2)c1=O`, 82.4%.

For `C#CCNC(=O)CCC(=O)OC[C@]12CC[C@@H](C(=C)C)[C@@H]1C1CC[C@@H]3[C@@]4(C)CCCNC(C)(C)[C@@H]4CC[C@@]3(C)[C@]1(C)CC2` (stereo not given in full), the growth is -80.4% (active).

As for `O=C1Nc2cc(Cl)ccc2/C1=C/c1cccc(OCc2ccc(Br)cc2F)c1`, the growth is -32.6% (active). Then `COc1ccc(CN2[C@@H](C(=O)NCc3ccc(C(=O)NO)cc3)Cc3c([nH]c4ccccc34)[C@@H]2C2CC2)cc1`, with 16.1%. The result for `CCCn1c(O)c(N=Nc2nc(-c3cc4ccccc4oc3=O)cs2)c2cc(Br)ccc21` reads 97.6%; that for `CN1CCN(Cc2ccc(NC(=O)c3cncc(C#Cc4cnc5ccc(N[C@@H]6CCOC6)nn45)c3)cc2C(F)(F)F)CC1`, -83.3% (active); that for `COc1cccc(-c2nn(-c3ccccc3)cc2-c2ccnc(NCCCNC(=O)Nc3ccc(F)cc3)c2)c1`, -21% (active).

Turning to `COC[C@@H](CC(C)C)N=C1N/C(=C\c2ccc3ncsc3c2)C(=O)N1C`, the growth is 38.1%. On to `N#Cc1c(Cl)nc(SCc2ccc(F)cc2)nc1-c1ccc(F)cc1`, for which the growth is 103%.

Regarding `CCCSc1nc(NC2CC2)c(C#N)c(-c2ccc(OC)cc2)n1`, the growth is 129%. Then `COc1cnc2c(c1)C(=O)c1c-2n(CCCNC(C)C)c(=O)c2cc(OC)c(OC)cc12`, with 45.3%; and `Nc1nnc(-c2c[nH]c3ncccc23)c(-c2c[nH]c3ccc(Br)cc23)n1`, with 50.3%; and `CC1(C)CC[C@]2(C(=O)Nc3ccccc3)CC[C@]3(C)C(=CC[C@@H]4[C@@]5(C)CC[C@H](N)C(C)(C)[C@@H]5CC[C@]43C)[C@H]2C1`, with 82.4%. The result for `COC(=O)CC1CC1C1Cc2c(nc(N(C)S(C)(=O)=O)nc2C(C)C)-c2ccc(F)cc21` (stereo not given) reads 70.4%. The result for `C=C1CCC2C3(C)COC(c4cccc(F)c4)OC3CCC2(C)C1CC(O)C1=CCOC1=O` (stereo not given) reads 61.1%. Take `O=C(NO)c1ccc(Cn2ccc3c(Nc4ccccc4)ncnc32)cc1`: the growth was 10.5%. The result for `O=C(Nc1ccc(OCc2ccccc2)cc1)Nc1ccc(Cl)c(C(F)(F)F)c1` reads 19.3%.
